Screening results from PubChem BioAssay.
The entries come from a sample that favours hits as a whole.
ID4 SMM: ID4 (human) binding | P47928 | small molecule microarray, Flag-ID4 binding, fluorescence F/B | calls only | 31,000 tested, 1.2% active; call rule not given here;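 also: a binder raises fluorescence above local background on the spot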
Target sequence (P47928 whole entry, looked up): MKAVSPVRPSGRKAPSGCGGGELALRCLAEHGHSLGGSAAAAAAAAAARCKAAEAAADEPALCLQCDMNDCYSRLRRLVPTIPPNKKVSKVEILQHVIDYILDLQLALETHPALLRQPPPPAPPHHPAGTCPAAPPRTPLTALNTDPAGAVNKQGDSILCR
* = called active by the depositor; i = inactive; + = active, no number.

SMILES | ID4 SMM
CS(=O)(=O)N(CC(=O)NC1CCCC1)c1cc(Cl)c(Cl)cc1Cl | i
COc1ccc2c(c1OC)C(=O)OC2[C@H]1c2c(cc3c(c2OC)OCO3)CCN1C (stereo not given in full) | i
COc1ccc(C(=O)O)cc1S(=O)(=O)NCc1ccccc1 | i
COc1ccc(NC(=O)c2ccc(OC(C)C(=O)O)cc2)cc1Cl (stereo not given) | +
Cn1c(SCC(=O)c2ccc([N+](=O)[O-])cc2)nnc1-c1cc2ccccc2cc1O | i
Cn1c(=O)c2c(nc(NCCN)n2Cc2ccc(Cl)cc2)n(C)c1=O | i
CCOc1ccc(-c2nnc(SCC(=O)O)n2-c2ccccc2)cc1 | i
COC(=O)c1ccccc1O[C@@H]1O[C@H](CO[C@@H]2OC[C@@H](O)[C@H](O)[C@H]2O)[C@@H](O)[C@H](O)[C@H]1O | i
COCCNS(=O)(=O)c1cc([N+](=O)[O-])ccc1C | i
O=C(C[C@H]1CC[C@@H](NC(=O)C2CCC2)[C@@H](CO)O1)NCCCN1CCOCC1 | +
COC(=O)c1sc(C(C)(C)C)cc1CS(=O)(=O)c1cc(C)c(Cl)cc1C | i
CCN(CC(=O)Nc1ccc(OC)cc1)S(=O)(=O)c1ccc(C)cc1 | i
O=C(CN1C(=O)c2ccccc2S1(=O)=O)NCC1CCCO1 (stereo not given) | i
C[C@@H]1CCCCO[C@@H](CN(C)S(=O)(=O)c2cccs2)[C@@H](C)CN([C@@H](C)CO)C(=O)c2cc(NS(C)(=O)=O)ccc2O1 | i
COc1ccc(OC)c(S(=O)(=O)N(C)CC(=O)Nc2ccc(F)cc2)c1 | i
CNC[C@@H]1Oc2ccc(NC(=O)Nc3c(C)noc3C)cc2CC(=O)N([C@H](C)CO)C[C@H]1C | +
CNc1ccccc1C(=O)OC1OC(C)C(O)C(O)C1O (stereo not given) | +
C[C@H](CO)N1C[C@H](C)[C@@H](CN(C)C(=O)Nc2ccccc2F)Oc2cc(-c3ccc(C(=O)N(C)C)cc3)ccc2S1(=O)=O | +
O=C(CSc1nnc(-c2ccc(Cl)cc2)n1-c1ccc(F)cc1)Nc1ccccc1F | i
COc1ccc(OC)c(NC(=O)CN2CCC(C(N)=O)(N3CCCCC3)CC2)c1 | i
CNC[C@H]1Oc2ccc(NS(C)(=O)=O)cc2CC(=O)N([C@@H](C)CO)C[C@H]1C | i
CS(=O)(=O)N(CC(=O)Nc1cc(Cl)ccc1Oc1ccccc1)c1ccccc1Br | i
N#Cc1c(NC(=O)CSc2n[nH]c(-c3ccc(Cl)cc3)n2)sc2c1CCCC2 | i
Cc1cccc(Nc2nnc(-c3ccc(C)c(S(=O)(=O)NCCO)c3)c3ccccc23)c1 | i
Cc1cc(C)nc(Nc2n[nH]c(CSc3nc4ccccc4s3)n2)n1 | i
SMILES | ID4 SMM
C=CCOC(=O)[C@H]1[C@@H]2C(=O)O[C@@H](c3ccccc3)[C@@H](c3ccccc3)N2[C@@H](c2ccc(OCCOC(=O)[C@@H]3C[C@@H]4C(=O)N5CCC[C@H]5C(=O)N4[C@@H]3c3ccc(O)cc3)cc2)[C@]12C(=O)Nc1ccc(I)cc12 | +
CCC1(CC)C(=O)N(CC(=O)OC)C(=O)N(C)C1=S | i
Cc1cccc(C)c1Nc1c(-c2ccsc2)nc2sccn12 | i
COc1cc2c3cc1Oc1c(OC)c(OC)cc4c1[C@@H](Cc1ccc(OC(=O)c5ccc([N+](=O)[O-])cc5)c(c1)Oc1ccc(cc1)C[C@@H]3N(C)CC2)N(C)CC4 | +
CCOc1ccc(N2C(=O)CC(Sc3nc(O)c(CC)c(=O)[nH]3)C2=O)cc1 (stereo not given) | +
CN(C)/C=N/C(=S)N1CCOCC1 | i
CCn1c(SCC(=O)Nc2cc(C)c(Cl)cc2OC)nnc1-c1cnccn1 | i
Cc1c(Cl)cccc1NC(=O)CSc1nccc(=O)[nH]1 | i
Cc1cc(C)c2c(=O)cc(C(F)(F)F)oc2c1 | i
COCCCN1C(=O)c2oc3ccc(Br)cc3c(=O)c2C1c1cccc([N+](=O)[O-])c1 (stereo not given) | i
CC(C)(O)C#Cc1ccccc1C(=O)NC(Cc1c[nH]c2ccccc12)C(=O)O (stereo not given) | i
Cc1cccc(NC(=O)CNS(=O)(=O)c2ccc(Br)cc2)c1C | i
C[C@@H]1CN([C@H](C)CO)C(=O)Cc2cc(NC(=O)Cc3ccccc3)ccc2O[C@@H]1CN(C)C(=O)Nc1ccccc1 | i
COC(=O)c1ccc(C(=O)OC)c(NC(=O)CN2C(=O)c3cccc4cccc2c34)c1 | i
CSC(=NCc1sccc1COc1ccc(Cl)cc1)NC#N | i
Cc1noc(C)c1NC(=O)N(C)C[C@@H]1Oc2ccc(NS(=O)(=O)c3cccs3)cc2C(=O)N([C@H](C)CO)C[C@@H]1C | i
Cc1ccc(S(=O)(=O)NC(C)C(=O)Nc2c(F)cccc2F)cc1 (stereo not given) | i
O=C(NCCN1CCOCC1)c1ccc(Cl)c(S(=O)(=O)N2CCOCC2)c1 | +
CC(C)=CCN(CC#Cc1ccccc1)[C@H](CO)c1ccccc1 | i
O=C(NCCN1CCOCC1)c1cccc(S(=O)(=O)N2CCCC2)c1 | i
CNC[C@H]1OCCCC[C@@H](C)Oc2ccc(NS(=O)(=O)c3cccs3)cc2C(=O)N([C@H](C)CO)C[C@H]1C | i
COc1ccc(CN(C)C[C@H]2Oc3ccc(NC(=O)Cc4cn(C)c5ccccc45)cc3CC(=O)N([C@@H](C)CO)C[C@H]2C)cc1 | i
O=C(C[C@H]1CC[C@H](NC(=O)C2CCC2)[C@H](CO)O1)NCCCN1CCOCC1 | i
CNC[C@H]1Oc2ccc(NC(=O)Nc3ccc4c(c3)OCO4)cc2C(=O)N([C@@H](C)CO)C[C@H]1C | +
Cc1cccnc1NC(=O)C(C)Oc1ccccc1 (stereo not given) | i
SMILES | ID4 SMM
CC(C)NC(=O)N(C)C[C@H]1Oc2cc(-c3ccncc3)ccc2S(=O)(=O)N([C@@H](C)CO)C[C@@H]1C | i
COc1ccccc1NC(=O)CSC1CC(=O)N(c2ccc(C)cc2)C1=O (stereo not given) | i
O=C(c1ccc([N+](=O)[O-])cc1)N(Cc1cc2ccccc2[nH]c1=O)c1ccccc1 | +
COc1cccc(CNc2nc3nc(C)c(Cc4ccccc4)c(=O)n3[nH]2)c1 | +
O=c1cc(-c2ccc(O)cc2)oc2c(C3OC(CO)C(O)C(O)C3O)c(O)c(C3OCC(O)C(O)C3O)c(O)c12 (stereo not given) | i
NS(=O)(=O)c1ccc(NC(=O)CN2CCN(C(=O)c3ccccc3)CC2)cc1 | i
CNC[C@H]1Oc2ccc(NC(=O)Nc3ccccc3)cc2CC(=O)N([C@@H](C)CO)C[C@@H]1C | i
Cc1cc(Cl)cc(Cl)c1OCC(=O)Nc1cccc(NC(=O)c2ccccc2Cl)c1 | i
CNC[C@@H]1Oc2ccc(NC(=O)CCN3CCOCC3)cc2CC(=O)N([C@H](C)CO)C[C@H]1C | i
O=C(CSc1nc2ccccc2[nH]1)Nc1ccc(I)cc1 | i
Cc1ccc(C)c(Cn2c(CCCO)nc3ccccc32)c1 | i
COc1cccc(C(=O)Nc2ccc(NC(=O)C3CCCCC3C(=O)O)cc2)c1 (stereo not given) | +
